Source: PubChem (several laboratories)
In the library only some 1.6% were active in any assay of this set; here they are far more common.
DSG3 Ab inh: inhibitors of pemphigus antibody binding to human desmoglein-3 | 310,000 compounds, 0.48% hits | binding (percent of control), % at 10 µM | P32926 | DSG3-coupled beads, scFv-anti-DSG3-GFP binding, flow cytometry; hits give low values;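 active means binding more than 3 SD below its plate's average and above zero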;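 further: hits lower antibody fragment binding to DSG3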
PREPL inh: inhibitors of human prolyl oligopeptidase-like enzyme PREPL; inhibition, % at 5.96 µM; 320,000 compounds, 0.68% hits; Q4J6C6; recombinant PREPL, fluorescence polarization activity-based probe; in the data active means inhibition above about 43%;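 further: 0% = enzyme with DMSO and 100% = wells lacking enzyme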
GRK2 inh: blocks RNA aptamer binding to human GRK2; P25098; bead flow cytometry, FAM-aptamer displacement from GRK2; inhibition of aptamer binding, % at 10 µM; 330,000 compounds, 0.59% hits;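 active means inhibition of aptamer binding above 40%, roughly 3 SD of noise, on plates passing a quality check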;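 further: median bead fluorescence of bound FAM aptamer so fluorescent compounds give negative values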
GASC-1 inh: blocks human GASC-1 demethylase activity; Q9H3R0; GST-JMJD2C(1-420) H3K9me3 demethylation, DELFIA europium; inhibition, % at 2.35 µM; 330,000 compounds, 0.069% hits; AID 2099;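 active means more than half of a compound's replicate wells show inhibition beyond 50%, single wells judged on their own value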;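 further: signal counts dimethyl H3K9 product captured on neutravidin plate; 0% = median of DMSO wells and 100% = 0.3 times that DMSO median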
VLA-4 inh: inhibition in a human VLA-4 binding assay. AID 2557. 330,000 compounds, 0.2% hits. P13612. VLA-4 expressing cells, ligand binding flow cytometry. inhibition, % (about 7 µM as worked out from the volumes in the protocol); in the data active means inhibition above about 50%
VLA-4 allo CP: confirmation of allosteric modulators of human VLA-4 integrin. shares compounds with VLA-4 inh. U937 cells, HUTS-21 LIBS mAb binding, flow cytometry; LDV ligand present at threefold Kd. 1,300 compounds, 2% hits. inhibition, % at 6.7 µM; in the data active means inhibition above about 40%;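 further: 0% = ligand without compound and 100% = no ligand background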
* marks the source's active call; other numbers are inactive results; / = no result given.

SMILES	DSG3 Ab inh	PREPL inh	GRK2 inh	GASC-1 inh	VLA-4 inh	VLA-4 allo CP
CCCCN1C(=O)C(C(=O)OCC)CC2=C1CCCC2=O (stereo not drawn)	88	/	/	/	/	/
CC(CC(=O)Nc1ccc(F)cc1)S(=O)(=O)c1ccc2c(c1)NC(=O)CO2 (stereo not drawn)	110	25	4	1	-10	/
Cc1ccc(S(=O)(=O)/C(C#N)=C/c2c(N3CCCCC3)nc3ccccn3c2=O)cc1	109	1	1	8	-5	/
CC1CC(C)CN(CCCNC(=O)c2ccc3nc(N4CCCCC4)sc3c2)C1 (stereo not drawn)	106	1	0	-2	40	/
COc1cc(SC)ccc1C(=O)Nc1ncc(Cl)cc1Cl	87	-5	0	3	55*	7
O=C(COC(=O)c1nc(Cl)ccc1Cl)Nc1cccc(S(=O)(=O)N2CCOCC2)c1	130	/	/	/	/	/
Cc1cc2c(cc1C)C(c1cccc(F)c1)CC(=O)N2 (stereo not drawn)	97	/	0	2	0	-4
Oc1cc(OCc2ccccc2)ccc1-c1[nH]ncc1-c1ccccc1	89	9	1	-20	-2	/
Nc1cc(S(=O)(=O)Nc2ccc(Br)cc2)ccc1Cl	99	-31	0	-5	-2	6
O=C(Nc1ccccc1C(=O)N1CCCC1)c1ccc(Cl)cc1Cl	94	3	0	-7	4	/
CCN1CCN(CCCNC(=O)c2ccc3c(=O)n(CCc4ccccc4)c(=O)[nH]c3c2)CC1	94	19	0	-16	8	/
CCOC(=O)c1c(NC(=O)C2c3ccccc3Oc3ccccc32)sc(C(C)=O)c1C	102	8	0	-6	-9	0
Cc1ccc(NC(=O)c2ccc3nc(N4CCOCC4)sc3c2)c(Cl)c1	100	-2	0	80	41	7
COC(=O)Cc1ccc(NC(C)=O)cc1	101	16	1	4	17	/
COc1ccccc1C(=O)N/N=C(\C)c1ccc(NC(=O)Cc2ccccc2)cc1	101	-3	0	1	-12	/
O=C(c1cn(-c2ccccc2)nc1-c1cccnc1)N1CCCC(C(F)(F)F)C1 (stereo not drawn)	102	-3	4	1	8	/
Cc1cc(Br)ccc1NC(=O)c1ccc(-n2cncn2)c([N+](=O)[O-])c1	105	25	0	-4	10	/
O=C(CC1SCCNC1=O)Nc1ccccc1Cl (stereo not drawn)	122	5	2	16	59*	2
CCCc1cc(C(=O)N2CCCC(C(=O)c3cc(C)c(OC)c(C)c3)C2)n(C)n1 (stereo not drawn)	101	11	0	-10	106*	8
CCOC(=O)N/N=C/c1cn(CCCOc2ccccc2)c2ccccc12	97	10	0	-2	14	/
O=C(O)c1cccc(NS(=O)(=O)/C=C/c2ccccc2)c1	94	-2	6	0	8	/
CCOC(=O)N1CCN(C(=O)CSc2nc3c([nH]c4ccccc43)c(=O)n2CC)CC1	93	2	11	-2	5	/
COc1cc(NC(=O)c2cc(S(=O)(=O)N3CCCCC3)ccc2N2CCOCC2)cc(OC)c1	115	0	0	-6	0	3
Cc1cc(=O)oc2c3c(cc(OCC(=O)N[C@@H](Cc4ccccc4)C(=O)O)c12)OC(C)(C)CC3	98	3	1	-2	50*	6
Brc1ccc(-c2csc3ncnc(-n4nnc5ccccc54)c23)cc1	98	-26	1	-7	-2	/
SMILES	DSG3 Ab inh	PREPL inh	GRK2 inh	GASC-1 inh	VLA-4 inh	VLA-4 allo CP
CSc1cccc(N2C(=O)C3CCCN3C2=S)c1 (stereo not drawn)	95	-10	2	-8	47	-13
CC(=O)Nc1ccc(NC(=O)c2cc(S(=O)(=O)N3CCCCC3)ccc2N2CCOCC2)cc1	96	/	/	/	/	2
COc1ccc(C)cc1NC(=O)c1cc(S(=O)(=O)N2CCCCC2)ccc1N1CCOCC1	94	2	0	1	14	-5
O=C1CNC(=S)N1C(CO)c1ccccc1 (stereo not drawn)	99	23	0	-9	-12	/
Fc1ccc2nc(Nc3nc4c(F)cccc4s3)sc2c1	/	15	4	7	53*	0
CN(CC(=O)Nc1ccc(N2CCOCC2)cc1)CC(=O)Nc1ccc([N+](=O)[O-])cc1Br	84	12	4	8	-4	/
CCOc1ccccc1NC(=O)Cn1c(=O)oc2cc(Cl)ccc21	70	10	2	2	13	2
